From PubChem BioAssay (Tox21)
Records with an inconclusive call do not appear. Activity calls are given as the source filed them. Unless noted, calls follow the shape of the dose curve; as a rule, active = well fitted curve in the direction sought with a large enough effect in the repeat runs; inconclusive = weak or mixed curves; inactive = no such curve, though single readings can be large; an effect the other way counts as inactive or inconclusive.

Columns and labels:
[1] = qHTS assay for small molecules that induce genotoxicity in human embryonic kidney cells expressing luciferase-tagged ATAD5 (AID 651632); also: nearly all actives have a fitted effect of over 15% in size
Method in brief: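 DMSO vehicle served as the control. HEK293T reporter cells, 16 hr at 37C, then 30 min Amplite at room temperature; ATAD5 induction is measured as luciferase activity.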

[2] = qHTS assay for small molecule agonists of the p53 signaling pathway - cell viability (AID 651633; calls by dose curve;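 also: p53RE-bla HCT reporter cells with a stable beta-lactamase p53 reporter; series mostly up to about 83 µM; nearly all actives have a fitted effect of over 30% in size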)
Method in brief: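 p53RE-bla cells were treated with compound for 16 hours at 37 C. Cytotoxicity was then measured as CellTiter-Glo luminescence after 30 min at room temperature.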

[3] = qHTS assay for small molecules that induce genotoxicity in human embryonic kidney cells expressing luciferase-tagged ATAD5 - cell viability (AID 651634; calls by dose curve; also: nearly all actives have a fitted effect of over 25% in size)
Method in brief: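 Here HEK293T cells with the ATAD5 luciferase reporter are incubated with test compounds for 15.5 hr, and cytotoxicity is then gauged by measuring protease activity in live cells using fluorescence.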

[4] = qHTS assay for small molecule disruptors of the mitochondrial membrane potential - cell viability (AID 720634; calls by dose curve;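 also: human HepG2 liver cancer cells; series mostly up to about 83 µM; nearly all actives have a fitted effect of over 20% in size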)
Method in brief: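 Viability of HepG2 cells is scored from ATP content by luminescence; cells are exposed to compound for 1 hr at 37 C and 5% CO2, then dosed with m-MPI dye before the CellTiter-Glo reagent.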

[5] = qHTS assay for small molecule disruptors of the mitochondrial membrane potential (AID 720635)
Method in brief: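 HepG2 cells exposed to compound 1 hr at 37C, then Mito-MPS dye 30 min. Ratio read of aggregate (540/590 nm) versus monomer (490/535 nm) fluorescence.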

[6] = qHTS assay to test for compound auto fluorescence at 590 nm (red) in HepG2 cells (AID 720674)
Method in brief: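 HepG2 cells, 2,000 per well in MEM with 10% FBS, attached overnight at 37 C, then got 23 nL compound or DMSO. After 1 hr at 37 C, 5% CO2, red fluorescence was read at 540/590 nm against Rose Bengal sodium as reference.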

[7] = qHTS assay to test for compound auto fluorescence at 535 nm (green) in HepG2 cells (AID 720675)
[8] = qHTS assay to test for compound auto fluorescence at 460 nm (blue) in HEK293 cells (AID 720678)
Method in brief: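 HEK293 cells (2,000 per well, medium with 10% dialyzed FBS) attached for 4-5 hr at 37C, then received compound and stood overnight at 37C, 5% CO2. Blue fluorescence was read at Ex/Em 405/460 nm and expressed relative to triamterene.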

[9] = qHTS assay to test for compound auto fluorescence at 590 nm (red) in HEK293 cells (AID 720679)
Method in brief: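 HEK293 cells (2,000/well, medium with 10% dialyzed FBS) attached for 4-5 hr at 37C, received 23 nL compound and were incubated overnight at 37C, 5% CO2. Red fluorescence was then read at 540/590nm Ex/Em, referenced to Rose Bengal sodium.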

[10] = qHTS assay to test for compound auto fluorescence at 535 nm (green) in HEK293 cells (AID 720680)
[11] = qHTS assay to test for compound auto fluorescence at 460 nm (blue) in HEK293 cell free culture (AID 720681)
Method in brief: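 Compounds were added to cell-free DMEM with 10% FBS and fluorescence read directly. The blue channel used 405 nm excitation and 460 nm emission, with triamterene as the reference fluorophore.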

[12] = qHTS assay to test for compound auto fluorescence at 535 nm (green) in HEK293 cell free culture (AID 720682)
Method in brief: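 Using fluorescein as calibrant, autofluorescence was quantified at 485/535 nm in cell-free DMEM containing 10% FBS after pintool addition of compound or vehicle.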

[13] = qHTS assay to test for compound auto fluorescence at 590 nm (red) in HEK293 cell free culture (AID 720683)
Method in brief: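 Cell-free wells of DMEM with 10% FBS received compound, and intrinsic fluorescence was read at excitation/emission 540/590 nm. Values expressed as equivalence to Rose Bengal sodium.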

[14] = qHTS assay to test for compound auto fluorescence at 590 nm (red) in HepG2 cell free culture (AID 720684)
Method in brief: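 Rose Bengal sodium served as the reference for red signal. Test compounds were dispensed into serum-containing MEM (10% FBS) without cells, and plates were read at 540/590 nm.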

[15] = qHTS assay to test for compound auto fluorescence at 460 nm (blue) in HepG2 cell free culture (AID 720685)
Method in brief: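 Cell-free plates of MEM plus 10% FBS received 23 nL compound or DMSO vehicle; blue-channel (405/460 nm) intensity scored against triamterene as reference fluorophore.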

[16] = qHTS assay to test for compound auto fluorescence at 535 nm (green) in HepG2 cell free culture (AID 720686)
[17] = qHTS assay to test for compound auto fluorescence at 460 nm (blue) in HepG2 cells (AID 720687)
Method in brief: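 HepG2 cells in MEM with 10% FBS, attached overnight at 37 C, were exposed to compound or DMSO for 1 hr at 37 C, 5% CO2. Blue fluorescence was read at 405/460 nm, with triamterene as reference fluorophore.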

[18] = target: Glucocorticoid receptor (Homo sapiens) (UniProt P04150); test: qHTS assay to identify small molecule agonists of the glucocorticoid receptor (GR) signaling pathway (AID 720691; active = well fitted activation curve with a large enough effect in the signal ratio in the repeat runs, not every such curve was filed as active; the % refers to the signal ratio)
Method in brief: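 Compounds in DMSO, alongside positive controls, were added to GR-bla HeLa reporter cells and incubated 18 h at 37 C; GRE-driven beta-lactamase was detected by fluorescence after 2 h with FRET substrate at room temperature.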

[19] = target: Glucocorticoid receptor (Homo sapiens) (UniProt P04150); test: qHTS assay to identify small molecule antagonists of the glucocorticoid receptor (GR) signaling pathway (AID 720692; active = well fitted inhibition curve with a large enough effect in the signal ratio in the repeat runs, not every such curve was filed as active; the % refers to the signal ratio)
Method in brief: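 In a 1536-well cell format, compounds were added 4 h after seeding GR-bla HeLa cells, together with dexamethasone at 5 nM final; reporter activity was measured by FRET-substrate fluorescence following 18 h at 37 C.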
% is scaled to controls: 0 for no effect and ±100 for the full control effect.

Sequence of Glucocorticoid receptor (Homo sapiens) (P04150 whole entry, looked up): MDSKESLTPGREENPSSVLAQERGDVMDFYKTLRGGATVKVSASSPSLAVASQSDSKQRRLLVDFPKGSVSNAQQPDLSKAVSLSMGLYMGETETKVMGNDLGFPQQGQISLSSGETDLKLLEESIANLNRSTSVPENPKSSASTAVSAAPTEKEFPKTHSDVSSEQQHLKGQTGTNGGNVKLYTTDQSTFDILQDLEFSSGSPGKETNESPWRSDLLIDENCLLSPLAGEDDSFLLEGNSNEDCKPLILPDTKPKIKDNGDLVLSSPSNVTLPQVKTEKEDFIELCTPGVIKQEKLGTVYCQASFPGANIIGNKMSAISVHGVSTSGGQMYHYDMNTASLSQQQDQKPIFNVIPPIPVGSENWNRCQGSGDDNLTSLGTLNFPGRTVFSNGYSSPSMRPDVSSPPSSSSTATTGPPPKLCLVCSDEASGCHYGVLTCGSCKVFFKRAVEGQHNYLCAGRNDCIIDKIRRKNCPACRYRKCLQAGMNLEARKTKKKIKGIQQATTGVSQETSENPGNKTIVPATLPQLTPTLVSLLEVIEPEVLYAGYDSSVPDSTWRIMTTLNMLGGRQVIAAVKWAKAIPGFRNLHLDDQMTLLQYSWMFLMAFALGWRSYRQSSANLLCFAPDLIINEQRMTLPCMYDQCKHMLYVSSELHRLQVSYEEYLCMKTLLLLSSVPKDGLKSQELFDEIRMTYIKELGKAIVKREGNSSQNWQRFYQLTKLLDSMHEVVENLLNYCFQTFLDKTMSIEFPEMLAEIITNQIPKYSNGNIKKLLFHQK

Nc1cc(C(Cl)=C(Cl)Cl)c(S(N)(=O)=O)cc1S(N)(=O)=O
inactive: Potency [1] | Potency [2] | Potency [3] | Potency [4] | Potency [5] | outcome [6] | outcome [7] | Potency [8] | outcome [9] | outcome [10] | Potency [11] | outcome [12] | outcome [13] | outcome [14] | Potency [15] | outcome [16] | Potency [17] | Potency [18] | Potency [19]

C[N+](C)(C)CC[N+]1(C)Cc2c(Cl)c(Cl)c(Cl)c(Cl)c2C1
inactive: Potency [1] | Potency [2] | Potency [3] | Potency [4] | Potency [5] | outcome [6] | outcome [7] | Potency [8] | outcome [9] | outcome [10] | Potency [11] | outcome [12] | outcome [13] | outcome [14] | Potency [15] | outcome [16] | Potency [17] | Potency [18] | Potency [19]

c1ccc(CCCc2ccccn2)cc1
inactive: Potency [1] | Potency [2] | Potency [3] | Potency [4] | outcome [6] | outcome [7] | Potency [8] | outcome [9] | outcome [10] | Potency [11] | outcome [12] | outcome [13] | outcome [14] | Potency [15] | outcome [16] | Potency [17]

O=C(O)c1cccc(C(=O)O)n1
inactive: Potency [1] | Potency [2] | Potency [3] | Potency [4] | Potency [5] | outcome [6] | outcome [7] | Potency [8] | outcome [9] | outcome [10] | Potency [11] | outcome [12] | outcome [13] | outcome [14] | Potency [15] | outcome [16] | Potency [17] | Potency [18] | Potency [19]

NC(=S)Nc1cccc2ccccc12
inactive: activation [1] 1.78% [at 8.08 µM] | activity change, negative = cytotoxicity [2] -14.4% [at 8.08 µM] | activity, negative = cytotoxicity [3] -8.88% [at 8.08 µM] | activity change, negative = cytotoxicity [4] 7.63% [at 8.08 µM] | ratio activity, negative = MMP loss [5] -26.9% [at 8.08 µM] | fluorescence, relative to Rose Bengal [6] -0.163% [at 3.72 µM] | fluorescence, % of fluorescein control [7] 0.0274% [at 3.72 µM] | fluorescence, % of triamterene [8] -0.0445% [at 3.72 µM] | fluorescence, % of fluorescent control [9] -0.0728% [at 3.72 µM] | fluorescence, % of fluorescein [10] 0.198% [at 3.72 µM] | fluorescence, % of fluorescent control [11] -0.0083% [at 3.72 µM] | activity change [12] 0.0539% [at 3.72 µM] | fluorescence, % of fluorescent control [13] -0.0289% [at 3.72 µM] | fluorescence, % of Rose Bengal [14] -0.172% [at 3.72 µM] | fluorescence, % of fluorescent control [15] 0.0279% [at 3.72 µM] | fluorescence, % of fluorescein control [16] 0.006% [at 3.72 µM] | fluorescence, % of fluorescent control [17] -0.0944% [at 3.72 µM] | activation [18] -4.91% [at 6.9 µM] | activity change, negative = inhibition [19] -3.43% [at 7.04 µM]

Nc1[nH]c(=O)ncc1F
inactive: Potency [1] | Potency [2] | Potency [3] | Potency [4] | Potency [5] | fluorescence, relative to Rose Bengal [6] -0.615% [at 18.6 µM] | fluorescence, % of fluorescein control [7] 0.005% [at 18.6 µM] | fluorescence, % of triamterene [8] 0.082% [at 18.6 µM] | fluorescence, % of fluorescent control [9] 0.0902% [at 18.6 µM] | fluorescence, % of fluorescein [10] 0.0412% [at 18.6 µM] | fluorescence, % of fluorescent control [11] 0.0652% [at 18.6 µM] | activity change [12] 0.004% [at 18.6 µM] | fluorescence, % of fluorescent control [13] -0.113% [at 18.6 µM] | fluorescence, % of Rose Bengal [14] 0.311% [at 18.6 µM] | fluorescence, % of fluorescent control [15] -0.0064% [at 18.6 µM] | fluorescence, % of fluorescein control [16] 0.186% [at 18.6 µM] | fluorescence, % of fluorescent control [17] 0.0009% [at 18.6 µM] | Potency [18] | Potency [19]

CC(C)COC(=O)C(C)C
inactive: Potency [1] | Potency [2] | Potency [3] | Potency [4] | Potency [5] | outcome [6] | outcome [7] | Potency [8] | outcome [9] | outcome [10] | Potency [11] | outcome [12] | outcome [13] | outcome [14] | Potency [15] | outcome [16] | Potency [17] | Potency [18] | Potency [19]
